Source: PubChem BioAssay
CSC inhib: blocks cancer stem cells; cancer stem cell-like cells viability, luminescence; inhibition, % at 7.5 µM; 1.1% of 300,000 active; AID 2717; in the data active = inhibition above about 75%; tested in HMLE shEcad cells
Mdm2-MdmX inh: inhibitors of human Mdm2/MdmX interaction; O15151+Q00987; SaOS-2 split-luciferase Mdm2/MdmX complementation, luminescence; inhibition, % at 8 µM; 3% of 330,000 active; AID 485346;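 active = inhibition of at least 50% at 8 µM in the primary screen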
Target sequence (O15151 whole entry, looked up): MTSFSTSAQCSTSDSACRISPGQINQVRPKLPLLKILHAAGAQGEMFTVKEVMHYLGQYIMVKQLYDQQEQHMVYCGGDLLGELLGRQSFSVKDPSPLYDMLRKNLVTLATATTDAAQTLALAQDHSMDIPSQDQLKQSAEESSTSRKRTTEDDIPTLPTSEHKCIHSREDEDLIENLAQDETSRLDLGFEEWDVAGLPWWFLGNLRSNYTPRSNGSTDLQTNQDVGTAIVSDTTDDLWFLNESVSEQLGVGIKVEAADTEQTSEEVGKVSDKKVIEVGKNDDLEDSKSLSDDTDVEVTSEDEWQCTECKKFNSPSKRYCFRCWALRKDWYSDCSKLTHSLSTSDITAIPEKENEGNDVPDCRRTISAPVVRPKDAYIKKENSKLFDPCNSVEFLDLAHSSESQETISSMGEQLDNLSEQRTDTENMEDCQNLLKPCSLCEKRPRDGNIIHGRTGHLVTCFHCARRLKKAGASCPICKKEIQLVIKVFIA
Target sequence (Q00987 whole entry, looked up): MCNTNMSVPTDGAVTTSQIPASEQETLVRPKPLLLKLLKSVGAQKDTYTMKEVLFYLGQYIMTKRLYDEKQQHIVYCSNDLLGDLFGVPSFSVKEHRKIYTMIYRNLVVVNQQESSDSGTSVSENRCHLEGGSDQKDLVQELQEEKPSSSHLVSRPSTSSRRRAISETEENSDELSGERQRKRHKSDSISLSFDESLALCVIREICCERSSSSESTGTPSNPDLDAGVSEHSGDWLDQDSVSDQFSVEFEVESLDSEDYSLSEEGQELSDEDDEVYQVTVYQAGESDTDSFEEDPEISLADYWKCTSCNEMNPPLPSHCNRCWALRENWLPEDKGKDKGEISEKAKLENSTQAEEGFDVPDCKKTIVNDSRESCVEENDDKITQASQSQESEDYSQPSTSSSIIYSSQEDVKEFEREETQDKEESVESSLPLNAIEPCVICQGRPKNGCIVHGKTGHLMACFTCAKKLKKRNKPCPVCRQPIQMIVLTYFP
Beta apoptosis: beta cell apoptosis inhibition. INS-1E cytokine-induced death, ATP luminescence, 48 h; percent of positive-control rescue, neutral wells zero. protection from apoptosis, % (test concentration not listed). 0.8% of 300,000 active. AID 435005;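 active = Every replicate reaches about 75%, or at least half do and their mean reaches it too, limit read from the data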;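 also: higher means more ATP so stronger rescue from cytokine killing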
MPTP inh: blocks calcium-induced mitochondrial swelling; isolated mouse mitochondria, Ca2+ swelling absorbance, 30 min; 1.4% of 360,000 active; AID 602449; inhibition, % at 10 µM;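 active = inhibition of 50% or more, scaled per plate between neutral and stimulator controls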
NR3A LBD binder: modulates the human NR3A ligand-binding domain. NR3A LBD differential scanning fluorimetry, Tm shift; 0% = protein alone, 100% = glycine-bound protein. Tm shift relative to glycine control, % at 25 µM. 2.5% of 340,000 active. AID 1259313;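 active = melting temperature shift of at least 10% of the positive control shift, at one fixed dose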
SKKanGAS inh: SKKanGAS growth inhibition. S. pyogenes SKKanGAS, kanamycin growth, BacTiter-Glo, 6 h. inhibition, % at 7.5 µM. 1.3% of 300,000 active. AID 1662;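 active = mean replicate score, as percent of positive control median, at least 50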;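 also: strain carries kanamycin resistance gene driven by streptokinase promoter and grows in 40 µg/ml kanamycin; loss of luminescence reflects streptokinase promoter inhibition or plain growth inhibition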
Rh123 counter: mitochondrial membrane potential, counter-screen. shares compounds with MPTP inh. isolated mitochondria, Rhodamine 123 fluorescence. inhibition, % at 10 µM. 78% of 5,000 active; in the data active = inhibition above about 22%
MPTP swell DR: dose response confirmation of mitochondrial permeability transition pore inhibitors; shares compounds with MPTP inh; 58% of 780 active; AID 651561; IC50, µM; isolated mitochondria swelling, absorbance; in the data active = IC50 below about 20 µM
MPTP cs DR: active in counter-screen for permeability transition pore inhibitors; IC50, µM; AID 651564; shares compounds with MPTP inh; 49% of 780 active; isolated mitochondria counterscreen, fluorescence read-out; in the data active = IC50 below about 80 µM
Hits are given with their value; 0 = inactive; - = no result shown. Only some compounds are listed: those with a hit (about 6.9% of all), similar ones and a draw of the others.

SMILES | CSC inhib | Mdm2-MdmX inh | Beta apoptosis | MPTP inh | NR3A LBD binder | SKKanGAS inh | Rh123 counter | others
CC(=O)Nc1ccc(-c2cc(NC(C)=O)n(-c3ccccc3)n2)cc1 | 0 | 0 | 0 | 0 | 0 | 0 | -
CC(C)CCNC(=O)Nc1ccc2c(c1)N(C)C(=O)CS2 | 0 | 0 | 0 | 0 | 0 | 0 | -
CC(=O)N1CCN(c2ccc(NC(=S)NC(=O)COc3ccc(C(C)(C)C)cc3)cc2)CC1 | 0 | 0 | 0 | 88.2 | 0 | 0 | 87.8
COc1ccc(-c2c[n+]3c4n2CCCCC4=C(c2ccc(Br)cc2)C3)cc1 | 0 | - | 104 | 56 | 0 | 0 | 68
C/C(=N\Nc1cc(N2CCOCC2)ncn1)c1ccccc1 | 0 | 0 | 0 | 0 | 0 | 0 | -
CCC(C)NC(=O)c1ccc2c(c1)S(=O)(=O)c1ccccc1C2=O (centres undefined) | - | 0 | 0 | 0 | 0 | 0 | -
O=C1Cc2cc(S(=O)(=O)N3CCN(c4cccc(Cl)c4)CC3)ccc2N1 | 0 | 0 | 0 | 0 | 0 | 0 | -
COc1cccc(NC(=S)NC(Cc2ccccc2)c2ccccc2)c1 (centres undefined) | - | - | - | 57.1 | - | - | 89.7
O=C(CCN1C(=O)c2ccc([N+](=O)[O-])cc2C1=O)Nc1ccccc1C(=O)O | 0 | 0 | 0 | 0 | 0 | 0 | -
CN(C)S(=O)(=O)c1cc(NC(=O)CSc2ncc(C(F)(F)F)cc2Cl)ccc1Cl | 0 | 0 | 0 | 74.5 | 0 | 0 | 86.1
CC(C)(C)NC(=O)CSc1nc2ccc(Nc3nc(N4CCOCC4)nc(N4CCOCC4)n3)cc2s1 | 0 | 0 | 0 | 0 | 0 | 0 | -
Cc1cccc(NC(=O)CN2CCN(C(=O)c3oc4c(Cl)cccc4c3C)CC2)c1C | 0 | 0 | 0 | 0 | 0 | - | -
CCOc1ccc(NC(=O)c2ccccc2NS(=O)(=O)c2ccc(F)cc2)c([N+](=O)[O-])c1 | 0 | 0 | 0 | 91.6 | 0 | 0 | 93.6
O=C(Nc1cccnc1)Nc1ccc(F)c(Cl)c1 | 0 | 0 | 0 | 93 | 25 | 0 | 85
CSc1ccccc1C(=O)N1CCC(n2nccc2NC(=O)C(C)(C)C)CC1 | 0 | 0 | 0 | 0 | 0 | 0 | -
COc1ccc(-c2nc3cc(NC(=O)Cc4ccc(OC)c(OC)c4)ccc3o2)cc1 | 0 | 0 | 0 | 96 | 0 | 0 | 90
O=C1/C(=C/c2ccc(O)cc2)CCc2ccc([N+](=O)[O-])cc21 | 0 | 0 | 0 | 0 | 0 | 0 | -
CC(C)c1nc2sc3c(=O)[nH]cnc3c2c2c1CCCC2 | 0 | 0 | 0 | 0 | 0 | 0 | -
COc1cccc(C2/C(=C(/O)c3ccc4c(c3)CC(C)O4)C(=O)C(=O)N2CC2CCCO2)c1 (centres undefined) | 0 | 0 | 0 | 0 | 0 | - | -
COc1ccccc1C(=O)NCCC(=O)NCCC12CC3CC(CC(C3)C1)C2 | 0 | 0 | 0 | 0 | 0 | 0 | -
CCOc1ccc(-n2c(N)c(C(=O)NCc3ccco3)c3nc4ccccc4nc32)cc1 | 0 | 0 | 0 | 0 | 0 | 0 | -
CN1CCN(c2ncnc3c2c(-c2ccccc2)cn3-c2ccc(F)cc2)CC1 | 0 | 0 | 0 | 80 | 0 | 0 | 0 | MPTP swell DR=20;MPTP cs DR=0
O=C(NNS(=O)(=O)c1ccc(F)cc1F)C1Cc2c(ccc3ccccc23)O1 (centres undefined) | 0 | 0 | 0 | 73 | 0 | 0 | 52
Cc1ccc(C)c(NC(=O)COC(=O)c2cc(=O)c3ccccc3o2)c1 | - | 0 | - | 0 | 0 | - | -
Cc1occc1-c1nnc(-c2cc([N+](=O)[O-])cc([N+](=O)[O-])c2)o1 | 0 | 0 | 0 | 0 | 0 | 0 | -
SMILES | CSC inhib | Mdm2-MdmX inh | Beta apoptosis | MPTP inh | NR3A LBD binder | SKKanGAS inh | Rh123 counter | others
Cc1ccc(C)c(Oc2cc(NC(=O)CCCn3nc(C)c([N+](=O)[O-])c3C)cc([N+](=O)[O-])c2)c1 | 0 | 0 | 0 | 93.8 | 16.1 | 0 | 75.2
COC(=O)[C@]1(C)N[C@H](CN(C)C(=O)Nc2ccc(C(F)(F)F)cc2)[C@@H]2C(=O)N(C)C(=O)[C@@H]21 | 0 | 0 | 0 | 0 | 0 | - | -
COc1ccc(C(=O)/C=C/c2cccs2)c(OC(=O)N2CCOCC2)c1 | 0 | 0 | 0 | 0 | 0 | 0 | -
Cc1ccc2sc(N(CCCN(C)C)C(=O)CN3C(=O)c4ccccc4C3=O)nc2c1C | 0 | 0 | 0 | 0 | 0 | 0 | -
CN(C)S(=O)(=O)c1ccc(C(=O)Nc2nc(-c3cc4ccccc4o3)cs2)cc1 | 0 | 0 | 0 | 85 | 0 | 0 | 87
CC(NC(=O)/C=C/c1ccc(Br)cc1)c1ccc(Cl)cc1 (centres undefined) | 0 | 0 | 0 | 78 | 0 | 0 | 84
CC(C)(C)CC(C)(C)NCC(O)COc1ccc2c(c1)CCC2 (centres undefined) | 0 | 0 | 0 | 95 | 0 | 0 | 0 | MPTP swell DR=4.2;MPTP cs DR=48
O=C(CCn1nc(-c2ccc(Cl)cc2)c2ccccc2c1=O)NN1CCOCC1 | 0 | 0 | 0 | 0 | 0 | 0 | -
CCOC(=O)c1c(-c2cccs2)csc1NC(=O)CC(C)C | 0 | 0 | 0 | 57.4 | 0 | 0 | 0 | MPTP swell DR=0;MPTP cs DR=0
C=CS(=O)(=O)N(Cc1ccccc1Br)[C@H](CO)CC(C)C | - | - | - | 0 | 0 | - | -
O=C(O)c1ccc(-c2noc(-c3ccccc3Cl)n2)cc1 | 0 | 0 | 0 | 0 | 0 | 0 | -
CCOc1cc(/C=C(/C#N)c2nc3ccccc3[nH]2)ccc1Oc1ccc([N+](=O)[O-])cn1 | 0 | 0 | 0 | 83.0 | 0 | 0 | 44.9
CCOC(=O)/C(C#N)=N/Nc1ccc(S(=O)(=O)N2CCc3ccccc32)cc1 | 0 | 0 | 0 | 89 | 24 | 0 | 89
CCN(CC)S(=O)(=O)c1ccc(O)c(C(=O)OCC(=O)Nc2ccc(OC(F)(F)F)cc2)c1 | 0 | 0 | 0 | 102 | 0 | 0 | 84
C[C@H]1c2cccc(O)c2C(O)=C2C(=O)C3(O)C(O)=C(C(N)=O)C(=O)[C@@H](N(C)C)[C@@H]3[C@@H](O)[C@@H]21 (some centres undefined) | 0 | 0 | 0 | 85.0 | 0 | - | 0
CC12CCC(c3n[nH]c(=S)nc31)C2(C)C (centres undefined) | 0 | 0 | 0 | 0 | 0 | 0 | -
S=C(NCCSCc1ccccc1Cl)Nc1ccccc1 | 0 | 0 | 0 | 81.6 | 0 | 0 | 104.1
Cc1cc(C(=O)Nc2ccncc2)c2ccccc2n1 | 0 | 0 | 0 | 0 | 0 | 0 | -
COC(=O)c1cccc(NC(=O)Nc2ccc(Cl)cc2Cl)c1 | 0 | 0 | 0 | 84.2 | 0 | 0 | 75.3
Cc1cc(C)n(CCc2nc(-c3ccco3)cs2)n1 | 0 | 0 | 0 | 54.8 | 0 | 0 | 0 | MPTP swell DR=0;MPTP cs DR=0
Cc1cccc(Oc2cc(NC(=O)c3ccccc3)cc([N+](=O)[O-])c2)c1 | 0 | 0 | 100 | 68 | 0 | 0 | 81
Cc1ccc(NC(=S)NC(NC(=O)c2ccccc2C)C(Cl)(Cl)Cl)c(C)c1 (centres undefined) | 0 | 0 | 0 | 92.8 | 0 | 0 | 81.9
O=C(Nc1cccc(Cl)c1)Nc1nc(-c2ccc(Cl)cc2)cs1 | 0 | 0 | 0 | 92 | 36 | 0 | 94
